# Data published in ChEMBL document CHEMBL4513216, “Probing the Open Global Health Chemical Diversity Library for Multistage-Active Starting Points for Next-Generation Antimalarials” (ACS Infect Dis, 2020).
# The whole screen tested about 65,000 compounds, of which about 2,100 (3.2%) showed an effect of 50% or more. The median lay at about -52%. Only a selection was taken, and strong results are over-represented in it overall.
# Tested on: Plasmodium falciparum
# Experiment: Screen against P. falciparum Asexual Blood Stage (ABS), at 5uM
# Format: functional, Dd2
# Conditions: tested at 5 uM
row,SMILES,INHIBITION
1,COc1cccc(CNCCc2cc(F)cc3c2OCOC3)c1,19.8%
2,O=C(CCC1CCCN(C(=O)CCc2ccc(F)c(F)c2)C1)NC1CC1 (stereo not drawn),-157%
3,Nc1ncc(-c2ccc(Cl)cc2)c(C2CCCNC2)n1 (stereo not drawn),48.9%
4,COCCN(Cc1sccc1C)C(=O)COc1ccccc1O,-65.9%
5,Cc1noc(Cl)c1CCC(=O)N1CCc2sccc2C1,54.4%
6,COc1ccc2nc(C[C@@H]3C[C@@H](C(C)C)[C@H](CN)C=C3C)[nH]c2n1,68.7%
7,CC(=O)Nc1c(C)noc1C=Cc1ccc(S(=O)(=O)N2CCCC2)cc1,11.8%
8,Cc1ccc(N2CCC3(CC2)CCN(C2CCOCC2)CC3)nn1,-77.4%
9,CC(C)CC(C)NC1CCN(c2cccc(-c3cscn3)c2)CC1 (stereo not drawn),51.8%
10,CCN1CCC(CNC(=O)C2(c3cccc(C)c3)CC2)C1 (stereo not drawn),0.0435%
11,Cc1ccc(CC(=O)N2CCOCC2c2c(C)n[nH]c2C)cc1 (stereo not drawn),-37.5%
12,Cn1ccnc1CN1CCCN(C(=O)COC2CCCCC2)CC1,-46.8%
13,CN1CCN(C(=O)[C@H]2CC[C@@H]3[C@@H](CCN3Cc3ccsc3)O2)CC1,-1.36%
14,Fc1cccc(N2CCCC3(CN(Cc4nccs4)CCO3)C2)c1 (stereo not drawn),0.276%
15,CCS(=O)(=O)CC(=O)NC(c1ccccc1)C1CCCC1 (stereo not drawn),-30%
16,CC(CNC(=O)c1ccc(Cl)cc1F)N1CCN(C)CC1 (stereo not drawn),64.1%
17,CNS(=O)(=O)c1cccc(C(C)NCc2cccc(C)c2C)c1 (stereo not drawn),69.7%
18,CN1CCCN(c2nccc(-c3c[nH]c4ccc(Br)cc34)n2)CC1,43.1%
19,CCCc1nc2c(c(C)c(C)n2Cc2ccccn2)c(N)c1CC,59.4%
20,CCn1c(CN(C)Cc2cnc(C)s2)nc2c(F)cccc21,-30.4%
21,COc1ccccc1N1CCC(CNS(=O)(=O)c2c(C)nn(C)c2C)C1 (stereo not drawn),-22.2%
22,CSCCCN1C[C@H](NC(=O)c2ccc(CO)cc2)[C@@H](C2CC2)C1,17.3%

row,SMILES,INHIBITION
1,CNC(=O)c1cn2cc(-c3ccccc3Cl)n(CC=C(C)C)c(=O)c2n1,68.2%
2,Cc1ccc2nc(C)cc(NCCNS(=O)(=O)c3cccnc3)c2c1,62.9%
3,Cc1n[nH]c(C)c1-c1cc(-c2ccc[nH]2)nc(N)c1C#N,-185%
4,CN(C)C(=O)N1CCC(C2C(=O)Nc3ccccc32)CC1 (stereo not drawn),60%
5,Nc1ccc(CC2CCCN(Cc3c[nH]cn3)C2)nn1 (stereo not drawn),-87%
6,COc1cc(C(C)NCc2scnc2C)ccc1SC(F)F (stereo not drawn),19.3%
7,CNC(=O)C1CCN(C(=O)CCn2cccn2)CC1,-104%
8,COCCN1C(=O)CO[C@H]2CN(Cc3ccccc3Cl)C[C@@H]21,-123%
9,Cc1nc(CN(C)C2CCN(Cc3ccc4ccccc4n3)C2)no1 (stereo not drawn),-24.6%
10,Cc1cccc(Nc2ccc(C3CCN(Cc4ncc[nH]4)CC3)nc2)n1,51.8%
11,C[C@@H]1CN(C(=O)c2nc3ccc(Cl)cn3c2-c2ncc[nH]2)C[C@H](C)O1,49.4%
12,CCn1c(C2CCNCC2)nn(Cc2ccc(C(=O)NC)o2)c1=O,-72.6%
13,Cc1cc(CN2CCCC2)cc(Oc2ccc3c(c2)CC(CN)O3)c1 (stereo not drawn),28.4%
14,Cc1cc(C(=O)Nc2ccc3oc(=O)n(CCN(C)C)c3c2)c(C)o1,8.61%
15,Cc1ccc(S(=O)(=O)N2C[C@H]3C[C@H](NC(=O)c4ccccn4)[C@H]3C2)cc1,-55.2%
16,COCC(=O)N1CCC2(COCc3cnc(N4CCOCC4)nc32)C1 (stereo not drawn),-38%
17,O=C(COCC1CC1)NCC(c1ccccc1)N1CCc2sccc2C1 (stereo not drawn),-122%
18,c1cncc(N2CCCn3nnc(CN4CCCCC4)c3C2)c1,-88.4%
19,CCCn1ncc(-c2ccnc(NC3CC(C)(C)NC(C)(C)C3)n2)c1C,67.2%
20,CCN1CCC(CNC(=O)c2cc(Cl)c[nH]2)CC1,-108%
21,CCc1ccc(C(CNC(=O)c2c(C)noc2C)N(C)C)cc1 (stereo not drawn),-71.9%
22,CC(C)Nc1ncc(-c2csc(NC(=O)C[C@H]3COCCN3)n2)cn1,-130%

row,SMILES,INHIBITION
1,COCCN1CCO[C@@H]2CN(C(=O)Cc3ccc(F)cc3)CC[C@@H]2C1,12%
2,Cn1ccnc1-c1nccn1-c1cccc(CN2CCCC2)c1,-2.05%
3,O=C(c1cc(Cl)ccc1OC1CCN(C2CCCC2)CC1)N1CC(O)C1,-96%
4,CCOC(=O)C1CCN(C(=O)c2cnn(-c3ccccc3F)c2N)CC1,-221%
5,COc1ccccc1CN1CC[C@H]2[C@@H](C1)[C@H](c1ccsc1)CN2C(C)=O,29.5%
6,COCCc1noc(C2CCCN(c3ncnc4c3CCC4)C2)n1 (stereo not drawn),-100%
7,OC1(CN2CCCC2)CCCN(Cc2c[nH]c(CC3CCCC3)n2)C1 (stereo not drawn),37.2%
8,O=S(=O)(Cc1ccccc1CN1CC[C@H](CO)[C@H](O)C1)c1ccccc1,16.9%
9,CCN1CCN(C)C(=O)C12CCN(Cc1ccsc1)CC2,-35.5%
10,CCN(CC)c1ccc(C2c3c(n[nH]c3C)N=C3COC(=O)C32)cc1 (stereo not drawn),-48.4%
11,Cc1cc(-n2cccn2)ccc1CN1CCC(O)(CN2CCCCC2)C1 (stereo not drawn),62.1%
12,O=C(NCc1cccnc1-n1cncn1)c1ccncc1,-55.2%
13,CS(=O)(=O)NCCCN1CCCC1c1ccccc1 (stereo not drawn),-93.1%
14,CN1CCCC[C@@H]2[C@H]1[C@@H](c1ccccc1)CCN2C(=O)c1ccccc1,-15.8%
15,Cn1cc(N2CC3(CCN(Cc4ccsc4)CC3)OCC2=O)cn1,-22.1%
16,Cc1ccc(CN(Cc2ccccn2)C(=O)[C@H]2CC[C@@H](N)C2)s1,-57.1%
17,CC(C)[C@H](NS(C)(=O)=O)C(=O)NCc1cc(-c2ccco2)nn1C,-141%
18,N#CCCN(CCC#N)Cc1ccc(Br)c2cccnc12,-103.4%
19,O=C1N(c2ccsc2)CCC12CCCN(CC1CC1)C2 (stereo not drawn),51.6%
20,Cn1cc(CN2CCc3ccc(=O)n(CC4CC4)c3CC2)cn1,-67.9%
21,c1cnn(CCNCCCOc2ccc3c(c2)OCO3)c1,23.5%
22,CN(C)CC1(O)CCCN(c2nc(-c3ccccc3)no2)CC1 (stereo not drawn),-61.2%

row,SMILES,INHIBITION
1,C[C@@H]1CN(CCOCc2ccccc2)CC[C@@]1(O)C1CCC1,54.7%
2,Cc1nc(CN2CC[C@@H](OCC3CC3)[C@@H]2Cc2cccnc2)cs1,6.96%
3,Cc1cc(C(=O)NC2CCCc3c2cnn3-c2cccc(C)c2C)[nH]n1 (stereo not drawn),-1.74%
4,Cc1cc2[nH]c(CN3CCCCC3c3cccc(F)c3)cc(=O)n2n1 (stereo not drawn),-64.9%
5,Cc1cc(C(=O)NCC(F)(F)F)c2c(C3CCNCC3)noc2n1,-42.4%
6,CN(C)CCN(C)c1nc(CCc2ccccc2)nc2c1cnn2C,51.9%
7,OC(CN1CCN(CCOCC(F)(F)F)CC1)c1ccccc1 (stereo not drawn),-64.4%
8,c1ccc(CN2CCc3ncnc(-c4cccnc4)c3CC2)nc1,-71.1%
9,COc1cccc(CN2CCCCCC2c2cccs2)c1O (stereo not drawn),3.59%
10,Cc1ccc(S(=O)(=O)c2ncccc2CN2CCN(C)CC2)cc1,24.6%
11,CCn1cncc1CNC(=O)c1ccc(C2CCCN2C(=O)COC)s1 (stereo not drawn),-32.8%
12,COc1cccc(C(=O)C2CCCN(c3cc(C#N)ccn3)C2)c1 (stereo not drawn),-25.2%
13,O=C(Nc1nc2c(s1)CNCC2)C1CC1,-117%
14,O=C(NCCN1CCCC1)c1cc2c(s1)CCN2c1ncccn1,-36.4%
15,COc1cccnc1-c1ccc(F)c2c1OC(CN)C2 (stereo not drawn),59.3%
16,Nc1nccnc1CC1CCCN(Cc2cccc3[nH]ccc23)C1 (stereo not drawn),19.4%
17,Cc1cc(C2CCCN2C(=O)CN2C(=O)OC(C)(C)C2=O)on1 (stereo not drawn),-28.9%
18,Cc1nc(CN2CCCC23CCN(c2nc4ccccc4s2)CC3)co1,9.68%
19,Cc1ccc(CN2Cc3ccccc3OC3(CCC(CO)CC3)C2)s1 (stereo not drawn),-106%
20,Cc1cccc(C(C(=O)NCCn2cccc2)N(C)C)c1 (stereo not drawn),42.5%
21,COCCn1cnc2ccc(NC(=O)C3CC3)cc2c1=O,-76%
22,COC1CCN(C(=O)CCn2cccn2)CC1,53.1%

row,SMILES,INHIBITION
1,Cc1ccc(-n2cccn2)cc1S(=O)(=O)N1C[C@H](C2CC2)[C@@H](N)C1,41.6%
2,Cn1cc(NC(=O)N2CCC(c3ccccc3)CC2)ccc1=O,-187%
3,Cc1cccc(C2CCCN2Cc2nc(N)nc(N(C)C)n2)c1C (stereo not drawn),-12.4%
4,O=C(NC1CCC1)[C@@H]1CCO[C@@H]2CCN(CCc3ccccc3)C[C@H]21,36.5%
5,Cn1cc(N2CC3(CCN(CC4CC4)CC3)OCC2=O)cn1,-53.1%
6,CCc1cc(N[C@@H]2C[C@@H]3CC[C@H]2C3)n2nccc2n1,-125%
7,CCn1cc(S(=O)(=O)N2CCC(C)Sc3ccccc32)cn1 (stereo not drawn),-0.433%
8,CSCc1ccc(CNC2CCCN(c3ccc(C)nn3)C2)o1 (stereo not drawn),-38.5%
9,CC(C)[C@@H]1CN(S(=O)(=O)Cc2ccccc2)C[C@H]1C(=O)O,-80.4%
10,CO[C@H]1CN(C(=O)OC(C)(C)C)CC1NCc1ccco1 (stereo partly drawn),-47.8%
11,NC(=O)c1c(-c2ccc(Cl)cc2Cl)csc1NC(=O)CCCC(=O)O,-162%
12,N[C@H]1CCCN(S(=O)(=O)c2ccc(C(=O)NCC(F)F)cc2)C1,-117%
13,Cn1ccc2c(NC(=O)Cn3ncc4c(c3=O)CCCC4)cccc21,-90.4%
14,NCCCNS(=O)(=O)Cc1ccc(Br)cc1,-29.3%
15,c1ccc(-c2noc(CCNC3CCOC4(CCOCC4)C3)n2)nc1 (stereo not drawn),-80.1%
16,O=S(=O)(Cc1ccccc1F)NCCCN1CCCCC1,19.9%
17,Cc1cnc(N2C[C@H]3CCCC(N(C)Cc4ccccn4)[C@H]3C2)nc1 (stereo partly drawn),-4.92%
18,O=C(C1CC1)N1CCC2(COCc3cnc(N4CCOCC4)nc32)C1 (stereo not drawn),-76.2%
19,CC(=O)N(Cc1noc(C)n1)C1CCN(Cc2cnc(C)s2)C1 (stereo not drawn),-55.6%
20,CCS(=O)(=O)N[C@H]1CN(CC(C)(C)N2CCOCC2)C[C@@H]1C1CC1,-11.1%
